In all, about 44,000 compounds went through this assay and fewer than 10 were called active. The call rests on the fitted dose curve; in most records, active means well fitted activation curve with a large enough effect; inconclusive means small, poorly fitted or top-dose-only effect, or another doubt; inactive means no such curve, though single readings can be large or run the other way. Only a sample is shown.
biological target: Beta-2 adrenergic receptor (Homo sapiens) (UniProt P07550); assay: qHTS assay of beta-arrestin-biased ligands of beta2-adrenergic receptor: NCGC Sytravon Library Screen; conditions: HTLA Tango cells, beta-arrestin recruitment, luciferase luminescence, 18 h; series mostly up to 46.1 µM
Sequence (P07550 whole entry, looked up): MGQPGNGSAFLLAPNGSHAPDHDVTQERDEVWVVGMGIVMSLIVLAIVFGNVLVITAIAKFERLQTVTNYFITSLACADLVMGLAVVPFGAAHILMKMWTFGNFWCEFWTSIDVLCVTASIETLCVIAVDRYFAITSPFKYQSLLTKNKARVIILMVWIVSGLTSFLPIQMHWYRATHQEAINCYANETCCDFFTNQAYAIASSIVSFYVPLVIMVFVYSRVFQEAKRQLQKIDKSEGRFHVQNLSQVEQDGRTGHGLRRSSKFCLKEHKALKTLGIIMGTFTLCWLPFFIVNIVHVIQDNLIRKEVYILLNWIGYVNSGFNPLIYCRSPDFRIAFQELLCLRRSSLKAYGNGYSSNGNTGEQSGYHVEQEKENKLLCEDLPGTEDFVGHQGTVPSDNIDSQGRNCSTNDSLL
Text: The concept of biased agonism is an emerging concept of molecular pharmacology which proposes that seven transmembrane receptors (7TMRs) or G protein-coupled receptors (GPCRs), exist in multiple signaling conformations and complexes and that ligands (either agonists or antagonists) can induce signaling biased responses for distinct signal transduction cascades. […] Furthermore, accumulating evidence over the last decade has drawn attention to a novel function of beta-arrestins as signal transducers that scaffold various signaling molecules upon activation of 7TMRs. […] This beta-arrestin-biased signaling presumably leads to distinct physiological outcomes from those by G protein activation. Additionally, the active receptor conformations which prefer on this beta-arrestin signaling are likely different from those activating G protein signaling. […] The goal of this screening project will be to discover and optimize novel beta-arrestin-biased ligands for beta2-AR signaling. A luminescent cell-based assay for beta2-AR-mediated agonism, known as the Tango assay, has been validated in which ligand binding of a recombinant beta2-AR and subsequent recruitment of a recombinant beta-arrestin lead to the release of the transcriptional activator tTA, which upregulates transcription of a tTA-responsive luciferase gene. […] Compounds from the NCGC Sytravon Library collection were screened as a concentration-titration series that ranged from 46 microM to 0.6 nM. NIH Molecular Libraries Probe Production Network [MLPCN] NIH Chemical Genomics Center [NCGC] MLPCN Grant: Fast-track/HHSN271700800025C PI: Bryan Roth and Bob Lefkowitz
Tango cells were dispensed into white, solid, tissue-culture-treated 1536-well plates at 1500 cells/well in DMEM, containing 1% fetal bovine serum (FBS). Then, 23 nL of compounds or DMSO were delivered to each well using a pin tool. Plates were incubated at 37 degrees C, 5% CO2 for 18 hr. Then 2.5 uL luminescent substrate mix (in-house prepared: 150 mM Tris-Cl, pH 7.6, 3 mM MgCl2, 1% Triton X-100, 5 mM DTT, 0.5 mM CoA, 0.15 mM ATP, 0.44 mM D-luciferin, final concentrations) was added to each well. Plates were then incubated for 15 minutes at room temperature, and subsequently measured on a ViewLux plate reader for luminescent signal using a clear filter with a 10 second exposure and 2x binning. The %Activity was determined from the corrected luminescence values. […] Concentration-response curves were fitted to the signals arising from the resulting luminescence. The concentration-effect curves were then classified based on curve quality (r2), response magnitude and degree of measured activity, and compounds were subsequently categorized based on their curve class.

outcome, inactive:
OCc1cnc(SCc2ccc(F)cc2)n1Cc1ccc(F)cc1
CCOc1cc2[nH]c(=O)n(Cc3ccc(C(=O)NCCN(CC)CC)cc3)c(=O)c2cc1OCC
COc1ccc(Nc2ncc3c(n2)CCN(C(=O)OC(C)(C)C)C3)cc1
CCOC(=O)CNC(=O)c1cc2c(=O)n3cccc(C)c3nc2s1
COC(=O)c1ccc(NC(=O)CCc2c(C)nn(-c3ccc(N4CCCC4)nn3)c2C)cc1
CC(=O)N1CCCc2cc(S(=O)(=O)N3CCC(C(=O)NCc4ccc(C)cc4)CC3)ccc21
O=C1CC(c2ccc(F)cc2F)c2cc3c(cc2N1)OCO3 (stereo not drawn)
COc1cccc(NC(=O)CSc2cc(=O)n(C)c3ccc(Cl)cc23)c1
CC(=O)c1cccc(NC(=O)c2nc(-c3ccccc3)n(-c3cccc(C)c3)n2)c1
O=C(Nc1ccc2nc(SCC(=O)N3CCCc4ccccc43)sc2c1)c1ccc(Cl)cc1
COc1ccc(NC(=O)c2cc3cc(C)ccc3n2C)cc1
CCc1ccc(NC(=O)CN2CCSc3ccc(S(=O)(=O)N4CCCC4)cc32)cc1
O=c1cc2nc(-c3ccccc3)nc(SCCOc3ccc(Cl)cc3)n2[nH]1
CCc1ccc(Sc2cc(C(=O)NCCCOC(C)C)c3ccccc3n2)cc1
Cn1c(=O)c2c(nc(NCCc3ccccc3)n2Cc2ccccc2Br)n(C)c1=O
O=C(CSc1ncc(S(=O)(=O)c2ccc(Br)cc2)c(=O)[nH]1)Nc1ccc2c(c1)OCCO2
CCN1CCN(c2cc(C)c3cc(NC(=O)c4cc(Cl)ccc4OC)ccc3n2)CC1
Cc1cccc(-n2c(=O)c3c(c4cc(C)ccc4n3C)n(CC(=O)Nc3ccccc3Cl)c2=O)c1
CCc1ccccc1NC(=O)CSc1nc(C)c(C(=O)Nc2ccccc2)c(-c2ccc(Cl)cc2)c1C#N
O=C(NCc1ccccc1Cl)C1=Cc2cc(Br)ccc2OC1
COC(=O)C1=C(c2ccccc2)c2ccccc2S(=O)(=O)N1CC(=O)Nc1ccccc1C(F)(F)F
Cc1ccc2cccc(NC(=O)c3cccc4ccccc34)c2n1
CC(C)OCCCn1c(SCC(=O)c2ccccc2)nc2c(sc3ccccc32)c1=O
CCC(C)Nc1oc(-c2ccc(COc3ccc(Cl)cc3)o2)nc1C#N (stereo not drawn)
Cc1ccc(NC(=O)c2nc(S(=O)(=O)Cc3cccc(C)c3)ncc2Cl)cc1
COc1ccc(C2C(=O)N(C3CCCCCC3)CC(=O)N2CCc2ccc(Cl)cc2)cc1OC (stereo not drawn)
CCOC(=O)c1cnc2c(C)cc(Cl)cc2c1NCCc1ccc(OC)c(OC)c1
Cc1cccc(CC(=O)Nc2cccc(-c3cn4cccnc4n3)c2)c1
Cc1cc(C)cc(NC(c2nnc(-c3cccc(F)c3)o2)c2ccc(F)cc2Cl)c1 (stereo not drawn)
Cn1nnnc1SCCCNCc1cccc(OCc2ccc(Cl)cc2)c1
COCCn1c(CCC(=O)Nc2cc(C)ccc2C)nc2cccnc21
O=C(CSc1oc(-c2ccccc2)nc1S(=O)(=O)c1ccc(Br)cc1)NC1CCCCC1
COc1ccccc1CNC(=O)CCCCn1c(=O)c2ccccc2n(CC(=O)Nc2cc(Cl)ccc2C)c1=O
COc1cccc(CNC(=O)Cc2csc3nc(-c4ccccc4)cn23)c1
Cn1c(COc2ccccc2C(C)(C)C)nc2ccccc21
Cc1ccc(CNC(=O)CSc2c(C)cnc3c2c(=O)n(C)c(=O)n3C)cc1
Cc1ccc(CN2CCC(CNC(=O)c3cnn(-c4ccc(C)cc4)c3C3CCN(C(=O)OC(C)(C)C)CC3)CC2)cc1
CSc1nc(=O)c2c(n1C)NC(=O)CC2c1ccccc1OC(C)C (stereo not drawn)
COc1ccc(-c2c(C)c3ccc(O)c(CN4CCCC4)c3oc2=O)cc1OC
COc1ccccc1NC(=O)c1oc2ccccc2c1NC(=O)COc1ccccc1OC
CC(=O)N1CCc2cc(S(=O)(=O)NC(Cc3ccccc3)C(=O)NCc3ccc(C)cc3)ccc21 (stereo not drawn)
O=C1Cc2cc(S(=O)(=O)Nc3ccc(OC(F)(F)F)cc3)cc3c2N1CCC3
CC1CCCN(c2nc3c(S(=O)(=O)c4ccc(C(C)C)cc4)nnn3c3ccsc23)C1 (stereo not drawn)
Cc1ccc(CSc2nc3ccsc3c(=O)n2CCC(C)C)cc1
CCOc1ccccc1CNC(=O)C1CCCN(S(=O)(=O)c2ccc3c(ccn3C)c2)C1 (stereo not drawn)
Cc1ccc2c(=O)cc(C(=O)Nc3sc4c(c3C(=O)NCc3cccnc3)CCCC4)oc2c1
COc1ccc(C(=O)Nc2ccc3nc(N4CCCCC4)cc(C)c3c2)cc1OC
COC(=O)CC1Oc2ccccc2-n2cc(-c3ccccc3)nc21 (stereo not drawn)
CCOC(=O)c1cc(-c2ccc(OC)c(S(=O)(=O)Nc3ccc(OC)cc3OC)c2)on1
Cc1cccc(NC(=O)c2ccc3nc(C(C)C)oc3c2)c1C
COc1ccc(Cl)cc1-n1c(CCC(=O)O)ccc1-c1ccc(C)cc1
O=C(Nc1ccccc1F)C(c1ccccc1)N1Cc2ccccc2C1=O (stereo not drawn)
Cc1ccc(-c2cc(N)n(Cc3cccc(Cl)c3)n2)cc1
Cc1nc(SCC(=O)N2CCN(c3ccccc3)CC2)[nH]c(=O)c1C
Cc1ccc(C)c(N2CCN(C(=O)C3CCC(CNS(=O)(=O)c4cccs4)CC3)CC2)c1 (stereo not drawn)
CCOc1ccc(CNCCSc2nnnn2C)cc1
NS(=O)(=O)c1ccc(NC(=O)C(=O)Nc2ccc3nc4n(c(=O)c3c2)CCCCC4)cc1
CCc1ccc(-n2nnc(-c3nc(-c4ccccc4)no3)c2C)cc1
COc1cccc(CNc2nccn(-c3ccc(OC)c(OC)c3)c2=O)c1
COc1ccc(NC(=O)CSc2nc3ccccc3[nH]2)cc1
CC(C)c1ccc(NC(=O)C2CCN(c3nc(-c4ccc(C(C)C)cc4)no3)CC2)cc1
CCOc1cccc2cc(-c3cn4c(n3)sc3cc(C)ccc34)c(=O)oc12
CCc1cc2c(cc3c(=O)n(CC(=O)NCc4cccc(Cl)c4)nc(CC)n32)s1

From PubChem BioAssay AID1347077 (National Center for Advancing Translational Sciences (NCATS), 2019)
